From the OligoGym collection

target: NDUFAB1; assay: pooled miR-30 sensor sort-seq; sequence = guide strand; details: shRNA
Note: reference of the scale not given here.

Sequence | sensor-assay potency score (higher = more potent)
TTCTTGTGGACACATTAACTTT | -1.46
TTACTGAAAGCTTCTCTGGGTC | 0.337
TGTAATCTACAATTTCTTGTGG | 0.132
TGTAACTCTACCAGGAACCTGC | 0.262
ACAACTGTGTAACTCTACCAGG | -1.08
TTTACTGAAAGCTTCTCTGGGT | 0.584
TACAATTTAAATACAAGTCCAT | 0.341
TACGTAAAGAACACGGTCCTGG | 0.0334

target: NDUFC1; assay: as above; details: shRNA

Sequence | sensor-assay potency score (higher = more potent)
TTTGATCGCACTGAAGGGCCGC | -0.255
TATATATTCACATATAACTTTT | -0.874
TTTGATGAGATAGATCCACAAG | -1.07
TTTTGTACTCTAAAATATCTTC | -0.163
TTGTTTGATGAGATAGATCCAC | -0.545
TTCATTGTGTTGTTTGATGAGA | -0.384
TTTACAACTCAACAGATGGTGA | -0.815
TTGATCGCACTGAAGGGCCGCT | -0.209
TTGTACTCTAAAATATCTTCAT | -0.343
TAAAATATCTTCATTGTGTTGT | 1.09
TAGAACTTTGATCGCACTGAAG | -1.43
TAGATCCACAAGAAGACAGTGG | 0.0941

target: NEBL; assay: as above; details: shRNA

Sequence | sensor-assay potency score (higher = more potent)
TAGATTTGGTGAATGCTGCATT | 0.277
TACATGGCTCGGTAGGTCCTTA | -0.857
TTCATGTTGAGTGCCATCTTGC | -0.598
TTATTTGGTCCTGACATTCTGT | -0.142
ATCTCTTTTGTACTTGACCTGA | -0.797
TAGCTGTGAAGTCAGACCCTAA | -1.2
TTTATGCCAATACTTATCCAGG | -1.28
TTTGTACTTGACCTGACTCTGC | -0.0804
TTGAATCTACATGACATGCAAC | -0.738
TTCAATAATAGGAACGCGCAGT | -0.234
TTGTCTTAAAAGTATCTTCTAT | -0.254
TTCAGGTGTATCTGCCACCGTG | -0.9

target: NEFH; assay: as above; details: shRNA

Sequence | sensor-assay potency score (higher = more potent)
TACCTCTGTCTTTTCTTTGGGT | 0.0672
TATCTCTATATCCAGAGCCATC | -1.97
TAAGCTATCATAATTGTCCATC | -0.916
TTGGTGTCTTTTTTCTCCGGTG | -0.602
TTTTCTTATCTTCAGCCTCTTC | -0.582
TTTTTTCTTATCTTCAGCCTCT | 0.587
TTGGCTTCTTCCTTCACTGGGG | 0.0706
TCTCTTGCTAACATATTGCTAA | -0.697
